Experimental data reported in PubChem BioAssay (NCATS).
Results filed as inconclusive are left out. A number with no mark means an inactive call. Calls of active or inactive are those of the source. Calls come from the whole dose curve; as a rule, active = well fitted cell-killing curve with a large enough effect; inconclusive = small, poorly fitted or top-dose-only effect, or effect the other way; inactive = flat fitted curve, though single readings scatter.

test system: CAOV3; experiment: Primary qHTS to identify gynecologic anti-cancer compounds using libraries of approved drugs and bioactive compounds (AID 1345084); conditions: Gynecologic cancer cell panel viability, ATPlite luminescence, 48 h; series mostly up to 57.5 µM; activity change, negative = cytotoxicity: at the top concentration; note: nearly all actives have a fitted effect of over 55% in size
Method in brief: (§1)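 Measured: luminescence after ATPlite addition (15 min, RT). Exposure: 48 h, 37 C, 5% CO2.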
% is set by controls: 0 for no effect and ±100 for the full control effect; potency is the fitted concentration of half-maximal effect.

Structure (SMILES)	Potency	activity change, negative = cytotoxicity
N#CC1(c2cccc(C(=O)Nc3cc(Oc4ccc5nc(NC(=O)C6CC6)sc5n4)ccc3F)c2Cl)CC1	11.2 µM (active)	
O=C(O)CCNc1cc(N2CCc3ccccc3CC2)nc(-c2ccccn2)n1		26.6%
COc1cc2ncnc(Nc3cc(Br)c(O)c(Br)c3)c2cc1OC		10.2%
CN(C)c1ccc(-c2nc3ncc(Cl)c(N4CCN(CC(=O)Nc5nccs5)CC4)c3[nH]2)cc1		-11.3% [at 25.3 µM]
COc1ccnc(CS(=O)c2nc3ccc(OC(F)F)cc3[nH]2)c1OC (stereo not drawn)		-16.5%
Nc1[nH]nc2nnc(-c3c(-c4ccccc4)nn4ccccc34)cc12		-4.92%
CNC(=O)c1ccc2c(C(=Nc3cccc(CN(C)C)c3)c3ccccc3)c(O)[nH]c2c1		-4.31%
Cc1cnc(CNC(=O)c2c(=O)c3ccc(N4CCCN(C)CC4)nc3n3c2sc2ccccc23)cn1		-1.16% [at 11.6 µM]

test system: CASKI; experiment: as above; conditions: Gynecologic cancer cell panel viability, ATPlite luminescence, 48 h; series mostly up to 57.5 µM; activity change, negative = cytotoxicity: at the top concentration
Method in brief: as §1

Structure (SMILES)	Potency	activity change, negative = cytotoxicity
O=C1NC(=O)C(c2cnc3ccccn23)=C1c1cn2c3c(cccc13)CN(C(=O)N1CCOCC1)CC2	3.16 µM (active)	
O=C(O)CCNc1cc(N2CCc3ccccc3CC2)nc(-c2ccccn2)n1	inactive	
COc1cc2ncnc(Nc3cc(Br)c(O)c(Br)c3)c2cc1OC		-12.6%
CN(C)c1ccc(-c2nc3ncc(Cl)c(N4CCN(CC(=O)Nc5nccs5)CC4)c3[nH]2)cc1		-5.22% [at 25.3 µM]
COc1ccnc(CS(=O)c2nc3ccc(OC(F)F)cc3[nH]2)c1OC (stereo not drawn)		-1.21%
Nc1[nH]nc2nnc(-c3c(-c4ccccc4)nn4ccccc34)cc12		4.56%
CNC(=O)c1ccc2c(C(=Nc3cccc(CN(C)C)c3)c3ccccc3)c(O)[nH]c2c1		-2.14%
O=C(CC12CC3CC(CC(C3)C1)C2)Nc1cccc2nc(NCCNCCO)ccc12		-2.64%
Cc1cnc(CNC(=O)c2c(=O)c3ccc(N4CCCN(C)CC4)nc3n3c2sc2ccccc23)cn1		-0.786% [at 11.6 µM]
CCN1CCC(n2cc(CNc3cc(Cl)c4ncc(C#N)c(Nc5ccc(F)c(Cl)c5)c4c3)nn2)CC1		-22.9%

test system: Es-2; experiment: as above; conditions: Gynecologic cancer cell panel viability, ATPlite luminescence, 48 h; series mostly up to 57.5 µM; activity change, negative = cytotoxicity: at the top concentration
Method in brief: as §1

Structure (SMILES)	activity change, negative = cytotoxicity	Potency
O=C1NC(=O)C(c2cnc3ccccn23)=C1c1cn2c3c(cccc13)CN(C(=O)N1CCOCC1)CC2	1.99%	
O=c1[nH]nc(OCCCc2ccc(Cl)cc2)c(NCc2cccnc2)c1Br	-26.3%	
O=C(O)CCNc1cc(N2CCc3ccccc3CC2)nc(-c2ccccn2)n1		inactive
COc1cc2ncnc(Nc3cc(Br)c(O)c(Br)c3)c2cc1OC	11.1%	
CN(C)c1ccc(-c2nc3ncc(Cl)c(N4CCN(CC(=O)Nc5nccs5)CC4)c3[nH]2)cc1	0.792% [at 25.3 µM]	
COc1ccnc(CS(=O)c2nc3ccc(OC(F)F)cc3[nH]2)c1OC (stereo not drawn)	-3.42%	
Nc1[nH]nc2nnc(-c3c(-c4ccccc4)nn4ccccc34)cc12	-10.2%	
CNC(=O)c1ccc2c(C(=Nc3cccc(CN(C)C)c3)c3ccccc3)c(O)[nH]c2c1	-1.67%	
NC1(C(=O)N[C@@H](CCO)c2ccc(Cl)cc2)CCN(c2ncnc3[nH]ccc23)CC1	-3.87%	
O=C(CC12CC3CC(CC(C3)C1)C2)Nc1cccc2nc(NCCNCCO)ccc12	-2.37%	
Cc1cnc(CNC(=O)c2c(=O)c3ccc(N4CCCN(C)CC4)nc3n3c2sc2ccccc23)cn1	-19% [at 11.6 µM]	
CCN1CCC(n2cc(CNc3cc(Cl)c4ncc(C#N)c(Nc5ccc(F)c(Cl)c5)c4c3)nn2)CC1	5.56%	

test system: HeLa; experiment: as above; conditions: Gynecologic cancer cell panel viability, ATPlite luminescence, 48 h; series mostly up to 57.5 µM; activity change, negative = cytotoxicity: at the top concentration
Method in brief: as §1

Structure (SMILES)	activity change, negative = cytotoxicity	Potency
N#CC1(c2cccc(C(=O)Nc3cc(Oc4ccc5nc(NC(=O)C6CC6)sc5n4)ccc3F)c2Cl)CC1	-21.8%	
O=C1NC(=O)C(c2cnc3ccccn23)=C1c1cn2c3c(cccc13)CN(C(=O)N1CCOCC1)CC2	10.2%	
O=c1[nH]nc(OCCCc2ccc(Cl)cc2)c(NCc2cccnc2)c1Br	-30.1%	
O=C(O)CCNc1cc(N2CCc3ccccc3CC2)nc(-c2ccccn2)n1		inactive
COc1cc2ncnc(Nc3cc(Br)c(O)c(Br)c3)c2cc1OC	-1.89%	
COc1ccnc(CS(=O)c2nc3ccc(OC(F)F)cc3[nH]2)c1OC (stereo not drawn)	-24.6%	
Nc1[nH]nc2nnc(-c3c(-c4ccccc4)nn4ccccc34)cc12	3.04%	
CNC(=O)c1ccc2c(C(=Nc3cccc(CN(C)C)c3)c3ccccc3)c(O)[nH]c2c1	1.53%	
NC1(C(=O)N[C@@H](CCO)c2ccc(Cl)cc2)CCN(c2ncnc3[nH]ccc23)CC1	-9.95%	
O=C(CC12CC3CC(CC(C3)C1)C2)Nc1cccc2nc(NCCNCCO)ccc12	9.67%	
Cc1cnc(CNC(=O)c2c(=O)c3ccc(N4CCCN(C)CC4)nc3n3c2sc2ccccc23)cn1	-13.6% [at 11.6 µM]	
CCN1CCC(n2cc(CNc3cc(Cl)c4ncc(C#N)c(Nc5ccc(F)c(Cl)c5)c4c3)nn2)CC1	27.6%	
C[C@@H](N)c1ccc(C(=O)Nc2ccnc3[nH]ccc23)cc1		17.8 µM (active)
